HCMV antiviral: inhibitors of human cytomegalovirus; HFF cells, HCMV-luciferase reporter, 72 h; active compounds read low; activity change, negative = inhibition, % at 57.5 µM; AID 1259415; 410,000 tested, 4.5% active; in the data active = activity change below about -60%; inconclusive = no clear call, values can overlap the other calls; inactive = above about -39%
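Two compound doses tested in HFFs infected with HCMV-luciferase, MOI 1 PFU/cell, 72 h at 37C. Lysate luminescence read with OneGlo; data normalized against buffer-only and 10uM Salinomycin inhibitor controls.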
Vaccinia mCherry: vaccinia inhibition (mCherry reporter); Potency, µM (series often up to 36.5 µM), inactives show at the highest dose activity change, negative = inhibition, usual class: inhibitors; Vaccinia virus mCherry reporter infection, fluorescence; 310,000 tested, 0.63% active; calls by dose curve; tested in A549 cells; note: potency is the fitted concentration of half-maximal effect; nearly all actives have a fitted effect of over 35% in size
LASV entry inh: inhibitors of Lassa virus binding or cell entry; Potency, µM (highest dose often 37.9 µM), inactives show at the top dose activity change, negative = inhibition, usual class: inhibitors; 300,000 tested, 1.2% active; Lassa virus pseudotype entry inhibition, cell reporter; calls by dose curve; tested in HEK293 cells; note: potency is the fitted concentration of half-maximal effect; nearly all actives have a fitted effect of over 50% in size
FMDV inh: antivirals against foot and mouth disease virus; FMDV antiviral cell-based qHTS; Potency, µM (series often up to 57.9 µM), without a hit: top-dose activity change, negative = inhibition, usual class: inhibitors; 410,000 tested, 1.2% active; AID 1159524; calls by dose curve; tested in HEK293T cells; note: read-out not given here; potency is the fitted concentration of half-maximal effect; nearly all actives have a fitted effect of over 45% in size
MARV entry inh: blocks Marburg virus binding to or entry into cells. 300,000 tested, 1.8% active. Potency, µM (titrated, usually from 37.8 µM), inactives show top-dose activity change, negative = inhibition, most hits filed as inhibitors. Marburg virus pseudotyped entry inhibition, cell reporter. AID 540276; calls by dose curve; tested in HEK293 cells; note: potency is the fitted concentration of half-maximal effect
Vaccinia Venus: inhibitors of vaccinia virus (Venus reporter); Vaccinia virus Venus reporter expression, fluorescence; Potency, µM (titrated, usually from 36.5 µM), for inactives: at the highest dose activity change, negative = inhibition, actives largely listed as inhibitors; 330,000 tested, 0.46% active; AID 720580; calls by dose curve; tested in A549 cells; note: potency is the fitted concentration of half-maximal effect; nearly all actives have a fitted effect of over 30% in size
Starred values were filed as active, the others as inactive; i = inactive; ? = inconclusive; / = no result given; ! = not confirmed by another sample; [ ] = remark or other dose. This is a sample that favours compounds with a hit; in the whole collection about 6.5% have one here. % is set by controls: 0 for no effect and ±100 for the full control effect.

SMILES | HCMV antiviral | Vaccinia mCherry | LASV entry inh | FMDV inh | MARV entry inh | Vaccinia Venus
Cc1cnccn1 | / | -13% | / | / | / | -7%
Cc1oc(-c2ccccc2NC(=O)C2CCC2)nc1CNC(=O)c1c(F)ccc(F)c1F | / | -11% | / | -8% | / | 9%
Fc1ccccc1N1CCN(c2ncnc3onc(-c4cccc(Cl)c4)c23)CC1 | -36 | -8% | ? | ? | ? | -5%
Cc1onc(-c2c(F)cccc2Cl)c1C(=O)Nc1nccs1 | ? | -20% | 0%[46.1 µM] | -28% | ? | -14%
CCOc1ccccc1CNC(=O)c1ccc2c(c1)sc1nc(-c3cccc(OC)c3)cn12 | / | -13% | -2%[46.1 µM] | 5% | / | -15%
COc1ccc(CCNc2nc(-c3sc(C)nc3C)cs2)cc1OC | -29 | / | ? | 25µM* | ? | /
NC(Cc1ccc(C(F)(F)F)cc1)c1csc(Nc2nncc3ccccc23)n1 (centres undefined) | -104* | ? | / | -24% | / | ?
COc1ccccc1/C=C/C(=O)Nc1cccnc1Cl | 60 | / | / | 72% | / | /
CCOC(=O)C1CCN(C(=O)c2ccccc2)c2scc(-c3ccccc3)c2C1=O (centres undefined) | ? | -3% | / | 32µM* | / | -22%
CCOc1ccc(CCNC(=O)C2CC(=O)N(CCc3ccc(OC)c(OC)c3)C2)cc1OCC (centres undefined) | -14 | -17% | 27% | -16% | -4% | -21%
Cc1ccc(S(=O)(=O)N(Cc2cccnc2)Cc2cc3ccccc3[nH]c2=O)cc1 | -62* | -13% | -18%[46.1 µM] | -9% | -9%[46.1 µM] | -9%
COc1ccc(Nc2ncc(C(=O)N3CCN(c4ccc(F)cc4)CC3)c3ccccc23)cc1 | -105*! | -21% | ? | ? | ? | -15%
COC(=O)CSC1=C(C#N)C(c2ccc3c(c2)OCO3)C2=C(CCCC2=O)N1 (centres undefined) | / | / | -4% | -27% | -7% | -19%
O=[N+]([O-])c1ccc(-c2csc(N3CCc4ccccc4C3)n2)cc1 | -7 | i | 0% | -1% | 18% | -15%
Cc1ccc(CCNC(=O)c2cc3c(-c4ccccc4F)nn(C)c3s2)cc1 | -14 | -6% | -6%[46.1 µM] | -20% | 23%[46.1 µM] | -5%
Cn1c(CN2CCCCC2)nc2cc(NC(=O)c3ccc(F)cc3)ccc21 | -62* | / | ? | ? | ? | /
CCCCCCCCn1sccc1=O | -2 | -12% | / | 28µM* | / | -15%
COc1ccccc1/C=C/CN1CCCC(CCC(=O)NCc2ccccc2F)C1 (centres undefined) | 2 | -13% | ? | -13% | 6.3µM* | -13%
Cc1cccc2cc(/C=N/NC(=O)[C@H]3C[C@@H]3c3ccccc3)c(Cl)nc12 | -29 | -15% | ? | 0% | 8%[46.1 µM] | -21%
C[C@@H]1CN(C2CCN(C(=O)c3ccccc3Cl)CC2)C[C@H](C)O1 | / | / | / | / | -19%[46.1 µM] | /
COC(=O)C1=CN(Cc2ccc(OC)cc2)C=C(C(=O)OC)C1c1ccsc1 | -7 | -8% | 10µM* | -8% | ? | -3%
CC1CCN(c2c(NCc3ccc(C(=O)N4CCc5ccccc54)cc3)c(=O)c2=O)CC1 | -84* | -24% | / | 17% | 4% | -28%
Cc1oc2c(cc(NS(=O)(=O)c3ccc4c5c(cccc35)C(=O)N4)c3ccccc32)c1C(=O)OC(C)C | -5 | / | ? | 3% | -21% | /
CN(C)S(=O)(=O)c1ccc(SCC(=O)Nc2cccc(S(=O)(=O)N3CCCC3)c2)nc1 | -4 | / | / | -24% | / | /
COc1ccc(Cl)cc1NC(=O)Cn1ncc2c3ccccc3n(Cc3ccccc3)c2c1=O | -68* | -9% | 11%[46.1 µM] | 5% | 24%[46.1 µM] | -11%
SMILES | HCMV antiviral | Vaccinia mCherry | LASV entry inh | FMDV inh | MARV entry inh | Vaccinia Venus
COc1cccc(N(C(=O)CCl)C(C(=O)NCCc2ccccc2)c2cccs2)c1 (centres undefined) | -100* | ? | ? | 16µM* | ? | ?
O=C(c1cnc(N2CCN(c3ncccn3)CC2)c2ccccc12)N1CCN(c2ccccn2)CC1 | ? | ? | 11µM* | 28µM* | ? | -27%
CCOC(=O)C1(Cc2cccc(OC)c2)CCN(CC=C(C)C)CC1 | -33 | / | / | -27% | / | /
CCc1sc(C(=O)Nc2ncccc2O)cc1C | ? | -29% | ? | -54% | 6.3µM* | -25%
Cc1cc(C2=NNC(=NC3CC3)SC2)c(C)n1-c1ccccc1F | -97* | / | 0.13µM* | 0.01µM* | 0.13µM* | /
c1cc2c3c(cccc3c1)C(N1CCOCC1)=N2 | 24 | 9% | ? | -17% | 19%[14.2 µM] | 2%
CC1CCc2sc(C(=O)OCC(=O)NCc3ccccc3)cc2C1 (centres undefined) | -20 | -12% | 10µM* | -15% | -22% | -27%
O=C1c2ccccc2C(=O)C12OC2c1ccc(Cl)cc1Cl (centres undefined) | -9 | -14% | 12% | 28µM* | ? | 0%
COc1cc(CNC(C)(C)CO)cc(Br)c1OCc1ccccc1 | -32 | -13% | ? | -14% | ? | -12%
CCOCCCn1c(=N)c(C(=O)NCC2CCCO2)cc2c(=O)n3cccc(C)c3nc21 (centres undefined) | -67* | 11% | 7%[46.1 µM] | -22% | ? | 10%
CN(C)S(=O)(=O)N1CCC(n2c(C(F)(F)F)nc3cccnc32)CC1 | 2 | -1% | 8%[46.1 µM] | -9% | / | 3%
CC12CC[C@H]3[C@@H](CCC4(O)C[C@H](O)CCC34/C=N/NC(=O)Cc3ccccc3)C1(O)CCC2C1=CC(=O)OC1 (some centres undefined) | -66* | ? | ? | 11% | ? | ?
CCOC(=O)c1cccn1C1C(=O)N(Cc2ccc(OC)cc2)c2ccccc21 (centres undefined) | -27 | / | / | / | / | /
Cn1nc(C(F)(F)F)c(-c2cccc(C(F)(F)F)c2)c1NC(=O)c1cccnc1 | -78* | / | / | -22% | / | /
CCOc1cc(/C=C2\C(=O)ON=C2c2ccccc2)cc(Br)c1O | -22 | 5% | -3% | 11µM* | 2%[46.1 µM] | 61%
COC(=O)[C@H](c1ccccc1)N1CCCCCC1 | / | / | / | / | 10%[46.1 µM] | /
CC(C)NCC(O)COc1ccc(CC(N)=O)cc1 (centres undefined) | 56 | -9% | -15% | -13% | 2% | -15%
C=CCN1C[C@H](C(=O)N(CCCN(C)C)C(=O)NCC)C[C@@H]2c3cccc4[nH]cc(c34)C[C@H]21 | / | / | / | -5% | / | /
Cc1ccc(-c2cc(C(=O)Nc3sc4c(c3C(=O)NCc3ccco3)CCC4)[nH]n2)c(O)c1 | -7 | / | 4% | 25µM* | 1% | /
O=C1/C(=C\c2cc([N+](=O)[O-])ccc2O)SC(=S)N1Cc1ccc(Cl)cc1 | -77* | / | / | ? | / | /
COc1cccc(-n2c(SC)nnc2C2CCN(CCC(C)c3ccc(C)o3)CC2)c1 (centres undefined) | / | -16% | / | -18% | / | -5%
COC(=O)C1=C(C)N(Cc2ccccc2)C(=NCCc2c[nH]c3ccccc23)NC1c1cccc(F)c1 (centres undefined) | / | / | ? | / | -17%[14.2 µM] | /
